Experimental data: PubChem BioAssay
Unmarked numbers belong to inactive results. How the calls were made is not given here.

Target: Pantothenate synthetase (Mycobacterium tuberculosis (strain ATCC 25618 / H37Rv)) (UniProt P9WIL5)
Experiment: Recombinant Mtb pantothenate synthetase (PanC) inhibitors, coupled enzyme, confirmatory (AID 375);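 further: 0% = full reaction with vehicle and 100% = no enzyme background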
Settings: coupled enzyme assay; at 10 µM, active compounds read high

Pantothenate synthetase (Mycobacterium tuberculosis (strain ATCC 25618 / H37Rv)), sequence (P9WIL5 whole entry, looked up): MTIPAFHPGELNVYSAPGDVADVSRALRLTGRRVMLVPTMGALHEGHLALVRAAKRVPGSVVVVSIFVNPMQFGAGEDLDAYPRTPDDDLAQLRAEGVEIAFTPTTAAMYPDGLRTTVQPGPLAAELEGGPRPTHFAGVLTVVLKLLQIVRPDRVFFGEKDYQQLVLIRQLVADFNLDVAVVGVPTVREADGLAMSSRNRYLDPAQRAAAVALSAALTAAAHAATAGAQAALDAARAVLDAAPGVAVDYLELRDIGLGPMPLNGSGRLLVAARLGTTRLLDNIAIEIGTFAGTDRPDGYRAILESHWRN

| Structure (SMILES) | inhibition [%] |
| --- | --- |
| O=C(c1ccccc1)c1ccc2nc[nH]c2c1 | 0 |
| Cc1ccccc1Cn1cc(/C=N/n2cnnc2)c2ccccc21 | 0 |
| COc1cccc(C2CC(c3ccc(C)cc3)Nc3nc(N)nn32)c1 (stereo not given) | 0 |
| Cc1ccc(-c2nnn(CC(=O)N(Cc3cccs3)C(C(=O)NC(C)(C)C)c3ccc(C)o3)n2)o1 (stereo not given) | 0 |
| O=C(COC(=O)C1CC(=O)N(c2ccccc2)C1)c1ccccc1 (stereo not given) | 0 |
| CN(C)CC(=O)N1c2ccccc2CCc2ccc(NC(=O)c3ccc(N)cc3)cc21 | 0 |
| Cc1ccc(S(=O)(=O)NCCCNC(=O)N2CCOCC2)cc1 | 0 |
| CC(NC(=O)c1noc2c1CCCCC2)c1ccccc1 (stereo not given) | 0 |
| CCSc1nnc(NC(=O)c2nn(C(C)C)c(=O)c3ccccc23)s1 | 1 |
| O=C(O)Cc1ccc(-c2ccccc2)cc1 | 0 |
| O=C(NCCC1=CCCCC1)c1cc2c(s1)CS(=O)(=O)C2 | 1 |
| Cc1ccc(C(C(=O)NC2CCCCC2)N(C(=O)c2csnn2)C2CCCC2)o1 (stereo not given) | 0 |
| O=C(Oc1ccc2c(c1)CCC2)N1CCOCC1 | 0 |
| Cc1ccc2[nH]c3c(c2c1)CN(C(=O)CN1CCN(c2cccc(C)c2C)CC1)CC3 | 0 |
| CCOC(=O)N1CCN(c2c(NCCCOC(C)C)c(=O)c2=O)CC1 | 4 |
| O=C(OCn1nnc2ccccc2c1=O)c1cc2ccccc2o1 | 2 |
| CCCCOc1ccc(-c2nnn(C(C)(C)C(=O)OC)n2)cc1 | 5 |
| CCOc1ccc2cc(C#N)c(SCC(=O)N3CCCC3)nc2c1 | 0 |
| COc1ccccc1-n1nnnc1SCc1cc2c(cc1Br)OCO2 | 0 |
| OC[C@H]1O[C@@H](n2cnc3c(Nc4ccccc4)ncnc32)[C@H](O)[C@@H]1O | 1 |

| Structure (SMILES) | inhibition [%] |
| --- | --- |
| CCOC(=O)C1C2C=CC3(CN(Cc4ccco4)C(=O)C13)O2 (stereo not given) | 0 |
| COc1ccc(S(=O)(=O)n2nc(OC(=O)c3ccc(C)cc3)cc2N)cc1 | 5 |
| NC(=O)C1(N2CCCCC2)CCN(C(=O)Nc2ccccc2C(F)(F)F)CC1 | 1 |
| COc1cc(C2C(C(=O)c3ccc(C)o3)=C(O)C(=O)N2c2cc(C)on2)cc(Br)c1O (stereo not given) | 0 |
| CC1=CC2=C(OC1N(C)C)c1cccc3cccc(c13)C2=O (stereo not given) | 5 |
| COc1ccc(C(=O)NCC(=O)NC2=NCCS2)cc1 | 0 |
| O=S(=O)(Nc1nc2ccccc2nc1NCc1ccco1)c1ccc(Cl)cc1 | 0 |
| O=C(Nc1ccc(N2CCOCC2)cc1)c1cccc(S(=O)(=O)N2CCCC2)c1 | 0 |
| C=CCn1c(SCC(=O)Nc2ccc3c(c2)OCO3)nc2ccccc2c1=O | 2 |
| O=C(CSc1nnc2scc(-c3ccccc3)n12)Nc1nsc(-c2ccccc2)n1 | 1 |
| CCN1C(=O)Cc2cc(S(=O)(=O)N3CCOCC3)ccc21 | 9 |
| CCCCCCC(C)n1[nH]c(=O)c2c(C)cc(=O)[nH]c21 (stereo not given) | 5 |
| CC1CN(C(=O)CSc2ncnc3sccc23)CC(C)O1 (stereo not given) | 0 |
| CC12COC3(C(=O)Nc4ccc(Cl)cn4)CC1CCC32C (stereo not given) | 0 |
| COc1ccccc1N(C)S(=O)(=O)c1ccc(C(=O)NC2=NCCS2)cc1 | 7 |
| CC1(C)NC(=O)N(CC(O)COc2ccc(-c3ccccc3)cc2)C1=O (stereo not given) | 0 |
| COc1cc2nc(N3CCN(C(=O)C4CCCO4)CC3)nc(N)c2cc1OC (stereo not given) | 0 |
| Nc1ncnc(Nc2ccccc2C(F)(F)F)n1 | 0 |
| O=C(NCC1COc2ccccc2O1)C1CCCN(S(=O)(=O)c2cnc[nH]2)C1 (stereo not given) | 0 |
| CN1CC=C2C(C#N)=C(N)C(C#N)(C#N)[C@H](c3cccc(Cl)c3)C2C1 (stereo not given in full) | 0 |
